Laboratory results taken from PubChem BioAssay (NCI).
The panel holds about 83,000 compounds, 20% with a hit somewhere; the sample as a whole holds those more often.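 The test compound was applied at a single concentration to cells in 96-well plates for 48 hours, and percent growth was recorded.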 Values without a mark were called inactive. Active and inactive are the calls of the source. The calls were made as follows: active = growth percent below 10; inactive = the rest.

system: SF-268 CNS; assay: NCI-60 one-dose screen, 48 h (100 = growth as untreated, 0 = no growth, -100 = all killed); conditions: 10 µM unless noted

SMILES | growth
[O-]/[N+](=C\c1ccccc1)CC1(O)CCCCC1 | 105%
CC(=O)O[C@H]1[C@H](CC#CC#CC[C@@H]2C[C@]3(C)[C@H]4CC=C5[C@H]6[C@@H](C)[C@H](C)CC[C@]6(C(=O)NCCCCCCCCN)CC[C@@]5(C)[C@]4(C)CC[C@H]3C(C)(C)[C@H]2OC(C)=O)C[C@]2(C)[C@H]3CC=C4[C@H]5[C@@H](C)[C@H](C)CC[C@]5(C(=O)NCCCCCCCCN)CC[C@@]4(C)[C@]3(C)CC[C@H]2C1(C)C | 102%
N#Cc1c(N)c(C(=O)c2ccc3c(c2)OCCO3)n2c1CCCC2 | 36.9%
Cc1c(O)c(=O)n(-c2ccccc2)n1C | 114%
COc1ccc2[nH]c(O)c(/C=c3/ccc4c(c3)N=C(c3ccc(C(F)(F)F)cc3)N=4)c2c1 | 85.6%
COc1ccc(/C=C/C(=O)c2ccc(NC(=O)CSc3nnc(-c4ccc(OC)cc4)n3-c3ccccc3)cc2)cc1 | 101%
N=C(N)c1ccc(-c2ccc(-c3cc(Cl)cc(Cl)c3)o2)nc1 | -67.1% (active)
CN(C)c1ccc(N2Cc3ccccc3OC3=C2C(=O)c2c(O)ccc(O)c2C3=O)cn1 | -32.5% (active)
COc1ccccc1/C=N\NC(=S)Nc1ccc(F)cc1 | 91.6%
FC(F)(F)C1=NNC(c2ccc3ccccc3c2)=NN1 | 100%
CCCC(CCC)NCC(O)c1cc(-c2ccc(C(F)(F)F)cc2)nc(C(F)(F)F)c1 (stereo not drawn) | -40.5% (active)
CCOC(=O)c1c(NC(=O)c2ccccc2)sc2c(O)c(CN(CC)CC)ccc12 | 4.48% (active)
CCOC(C)(c1ccc(Cl)cc1)C1CCNCC1 (stereo not drawn) | 115%
O=S(=O)(NCC[C@@H]1C[C@H]1c1ccc2ccccc2c1)c1ccc(C(F)(F)F)cc1 | 89.3%
CC(CN1CCN(C)CC1)CN1c2ccccc2Sc2ccc(C(F)(F)F)cc21 (stereo not drawn) | 52.2%
NC(=S)N/N=C(/c1cccs1)C1CC1 | 99.4%
COc1cc(C2Nc3ccccc3S2)cc(CN2CCOCC2)c1O (stereo not drawn) | 91.1%
O=[N+]([O-])c1cccc([I+]c2ccccc2)c1 | 50.1%
C=CCn1c(SCC(=O)Nc2ccc(/C(C)=N\O)cc2)nnc1-c1cc(-c2ccccc2)nc2ccccc12 | 62.8%
C=CC[C@]1(O)CC[C@H]2[C@@H]3CCc4cc(O)ccc4[C@H]3CC[C@@]21C | 97.1%

SMILES | growth
CC(=O)c1c(O)c(C)c(O)c2c1OC1=CC(=O)/C(=C(/C)N)C(=O)C12C (stereo not drawn) | 95.2%
COc1c(B(O)O)cccc1-c1nc2c(F)cc3n[nH]c(C)c3c2c2c1CCCC2 | 17.5%
CCCCNCC(O)c1cc(-c2ccc(C(F)(F)F)cc2)nc(-c2ccc(C(F)(F)F)cc2)c1 (stereo not drawn) | -86% (active)
Oc1[nH]c2ccc(Cl)cc2c1/C=c1/ccc2c(c1)N=C(c1ccc(F)cc1)N=2 | 77.2%
COc1ccc(C(=O)c2c(N)nc3n2CCCC3)cc1OC | 106%
CCOC(=O)Nc1ccc2nc(-c3cscn3)[nH]c2c1 | 66.5%
CCOC(=O)C(Nc1ccccc1)C(=O)OCC | 122%
CN1CCN(Cc2ccc(NC(=O)c3cncc(C#Cc4ncc5ccccn45)c3)cc2C(F)(F)F)CC1 | 15.4%
COS(=O)(=O)CCN(CCOS(C)(=O)=O)S(C)(=O)=O | 107%
O=C(c1ccccc1)N(CCCCl)C(=O)N(CCCCl)C(=O)c1ccccc1 | 100%
OC(c1cc2cc(Cl)ccc2c2cc(C(F)(F)F)ccc12)C1CCCCN1 (stereo not drawn) | -90.1% (active)
CC(C)CC(NC(=O)C(CCCN=C(N)N)NC(=O)OCc1ccccc1)C(=O)NC(CNC(=O)/C=C/c1ccccc1)C(C)C (stereo not drawn) | 107%
CCn1c(CN2CCN(Cc3ccccc3)CC2)nc2cc(NC(=O)c3cccs3)ccc21 | -88.3% (active)
COc1cc(C)cc2oc3oc(=O)c(-c4csc(-c5cc6ccccc6oc5=O)n4)cc3c(=O)c12 | 105%
OC(c1cc2c(Cl)cc(Cl)cc2c2cc(C(F)(F)F)ccc12)C1CCCCN1 (stereo not drawn) | -82.9% (active)
N#CC1=C(N)Oc2nc[nH]c(=O)c2C1c1cccs1 (stereo not drawn) | 108%
Cc1cc(C)cc(Nc2cc(C)nc3nc(C(F)(F)F)nn23)c1 | 28.7%
Cc1ccc(N2C3c4ccccc4N(S(=O)(=O)c4ccc(C)cc4)C2c2ccccc2N3S(=O)(=O)c2ccc(C)cc2)cc1 | 107%
CCOC(=O)c1ccc(NC(=O)NC2=NCCS2)cc1 | 40.4%

system: SF-539 CNS; assay: as above; conditions: 10 µM unless noted

SMILES | growth
[O-]/[N+](=C\c1ccccc1)CC1(O)CCCCC1 | 97%
CC(=O)O[C@H]1[C@H](CC#CC#CC[C@@H]2C[C@]3(C)[C@H]4CC=C5[C@H]6[C@@H](C)[C@H](C)CC[C@]6(C(=O)NCCCCCCCCN)CC[C@@]5(C)[C@]4(C)CC[C@H]3C(C)(C)[C@H]2OC(C)=O)C[C@]2(C)[C@H]3CC=C4[C@H]5[C@@H](C)[C@H](C)CC[C@]5(C(=O)NCCCCCCCCN)CC[C@@]4(C)[C@]3(C)CC[C@H]2C1(C)C | 94.1%
N#Cc1c(N)c(C(=O)c2ccc3c(c2)OCCO3)n2c1CCCC2 | 24.2%
Cc1c(O)c(=O)n(-c2ccccc2)n1C | 97.6%
COc1ccc2[nH]c(O)c(/C=c3/ccc4c(c3)N=C(c3ccc(C(F)(F)F)cc3)N=4)c2c1 | 78.2%
COc1ccc(/C=C/C(=O)c2ccc(NC(=O)CSc3nnc(-c4ccc(OC)cc4)n3-c3ccccc3)cc2)cc1 | 100%
N=C(N)c1ccc(-c2ccc(-c3cc(Cl)cc(Cl)c3)o2)nc1 | -90.9% (active)
CN(C)c1ccc(N2Cc3ccccc3OC3=C2C(=O)c2c(O)ccc(O)c2C3=O)cn1 | -63% (active)
COc1ccccc1/C=N\NC(=S)Nc1ccc(F)cc1 | 73.3%
FC(F)(F)C1=NNC(c2ccc3ccccc3c2)=NN1 | 93.9%
CCCC(CCC)NCC(O)c1cc(-c2ccc(C(F)(F)F)cc2)nc(C(F)(F)F)c1 (stereo not drawn) | -72.2% (active)
CCOC(=O)c1c(NC(=O)c2ccccc2)sc2c(O)c(CN(CC)CC)ccc12 | 6.42% (active)
CCOC(C)(c1ccc(Cl)cc1)C1CCNCC1 (stereo not drawn) | 88.1%
O=S(=O)(NCC[C@@H]1C[C@H]1c1ccc2ccccc2c1)c1ccc(C(F)(F)F)cc1 | 99.9%
CC(CN1CCN(C)CC1)CN1c2ccccc2Sc2ccc(C(F)(F)F)cc21 (stereo not drawn) | 67.5%
NC(=S)N/N=C(/c1cccs1)C1CC1 | 95.7%
COc1cc(C2Nc3ccccc3S2)cc(CN2CCOCC2)c1O (stereo not drawn) | 82.3%
O=[N+]([O-])c1cccc([I+]c2ccccc2)c1 | 65.6%
C=CCn1c(SCC(=O)Nc2ccc(/C(C)=N\O)cc2)nnc1-c1cc(-c2ccccc2)nc2ccccc12 | 50.6%
C=CC[C@]1(O)CC[C@H]2[C@@H]3CCc4cc(O)ccc4[C@H]3CC[C@@]21C | 105%

SMILES | growth
CC(=O)c1c(O)c(C)c(O)c2c1OC1=CC(=O)/C(=C(/C)N)C(=O)C12C (stereo not drawn) | 99.7%
COc1c(B(O)O)cccc1-c1nc2c(F)cc3n[nH]c(C)c3c2c2c1CCCC2 | 4.1% (active)
CCCCNCC(O)c1cc(-c2ccc(C(F)(F)F)cc2)nc(-c2ccc(C(F)(F)F)cc2)c1 (stereo not drawn) | -74.9% (active)
Oc1[nH]c2ccc(Cl)cc2c1/C=c1/ccc2c(c1)N=C(c1ccc(F)cc1)N=2 | 92.2%
COc1ccc(C(=O)c2c(N)nc3n2CCCC3)cc1OC | 102%
CCOC(=O)Nc1ccc2nc(-c3cscn3)[nH]c2c1 | 62.9%
CCOC(=O)C(Nc1ccccc1)C(=O)OCC | 111%
CN1CCN(Cc2ccc(NC(=O)c3cncc(C#Cc4ncc5ccccn45)c3)cc2C(F)(F)F)CC1 | -79.6% (active)
COS(=O)(=O)CCN(CCOS(C)(=O)=O)S(C)(=O)=O | 91.2%
O=C(c1ccccc1)N(CCCCl)C(=O)N(CCCCl)C(=O)c1ccccc1 | 97.2%
OC(c1cc2cc(Cl)ccc2c2cc(C(F)(F)F)ccc12)C1CCCCN1 (stereo not drawn) | -80.5% (active)
CC(C)CC(NC(=O)C(CCCN=C(N)N)NC(=O)OCc1ccccc1)C(=O)NC(CNC(=O)/C=C/c1ccccc1)C(C)C (stereo not drawn) | 96.4%
CCn1c(CN2CCN(Cc3ccccc3)CC2)nc2cc(NC(=O)c3cccs3)ccc21 | -69.8% (active)
COc1cc(C)cc2oc3oc(=O)c(-c4csc(-c5cc6ccccc6oc5=O)n4)cc3c(=O)c12 | 99.3%
OC(c1cc2c(Cl)cc(Cl)cc2c2cc(C(F)(F)F)ccc12)C1CCCCN1 (stereo not drawn) | -81.5% (active)
N#CC1=C(N)Oc2nc[nH]c(=O)c2C1c1cccs1 (stereo not drawn) | 101%
Cc1cc(C)cc(Nc2cc(C)nc3nc(C(F)(F)F)nn23)c1 | 4.14% (active)
Cc1ccc(N2C3c4ccccc4N(S(=O)(=O)c4ccc(C)cc4)C2c2ccccc2N3S(=O)(=O)c2ccc(C)cc2)cc1 | 95.4%
CCOC(=O)c1ccc(NC(=O)NC2=NCCS2)cc1 | 1.9% (active)
